Compound activity (PubChem)
In the library only some 3.1% were active in any assay of this set; here they are far more common.
INS-1E GSIS act = primary screen for activators of insulin secretion dependent on glucose, INS-1E cells, GLuc reporter luminescence; 370,000 tested, 0.61% active; INS-1E GLuc reporter insulin secretion, 2-3 h; activation, % at 16.6 µM;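 active = lowest replicate activation of at least 40%, so every replicate reaches that level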;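 also: 0% = median of neutral control wells and 100% = median of IBMX positive control wells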
EWS-Fli block = EWS/Fli transcriptional activity inhibition | 350,000 tested, 0.67% active | A673 NR0B1-luciferase reporter, viability-normalised | inhibition, % at 12.6 µM | AID 651661;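 active = mean inhibition of at least 50% after viability correction, with every replicate also passing that limit; inconclusive = mean reaches 50% but only one of two replicates passes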;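 also: firefly luciferase signal divided by Alamar Blue viability fluorescence both relative to DMSO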
PAX8 inh HTS = lowers PAX8-driven luciferase in RMG-I cells | RMG-I TPO-luciferase reporter, SteadyGlo, 24 h | inhibition, % at 12.6 µM | 360,000 tested, 1.2% active | AID 652154;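 active = mean replicate inhibition at least 60% with every replicate also reaching 60%; inconclusive = only one of the two criteria is met; inactive = mean below 60% and not all replicates reaching 60%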;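 also: luciferase light reporting Pax8 driven TPO promoter activity; plate controls were median of neutral control wells for no effect and mitoxantrone controls for full effect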
miR122 inh = blocks miR-122 activity in Huh7 sensor cells; activation (reporter increase), % at 12.5 µM; 340,000 tested, 0.3% active; Huh7 miR-122 Renilla luciferase sensor, 48 h; neutral wells = 0, positive control = 100;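 active = mean replicate activation score at least 90 and every replicate individually at or above 90; inconclusive = only one of the two criteria met; inactive = neither criterion met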;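 also: higher luciferase means less miR-122 activity so hits act as miR-122 inhibitors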
Env fusion inh = blocks HIV Env-driven cell-cell fusion | 360,000 tested, 1.1% active | inhibition, % at 12.3 µM | AID 651610 | HeLa-JRFL Env/CEM21 cell fusion, luciferase;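 active = mean replicate inhibition score of at least 50 and every replicate individually at or above 50; inconclusive = only one of the two criteria met; inactive = mean below 50 and not all replicates reaching 50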;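 also: 0% = plate neutral controls and 100% = maraviroc near 300 nM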
Statin myotox sup = suppressors of simvastatin-induced myotoxicity in C2C12 myotubes | ATP luminescence, 48 h; scaled: DMSO 0, geranylgeraniol control 100 | rescue of ATP level, % at 7.49 µM | 330,000 tested, 0.78% active;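 active = mean ATP rescue above about 67%, or every replicate alone reaching that limit, limit read from the data, passing the limit was not always enough; inconclusive = no clear call, values can overlap the other calls; inactive = mean under the limit and some replicate under it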;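 also: myotubes were challenged with 10 µM simvastatin during compound exposure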
* hit, by the source's call; [ ] = dose if it differs, or a comment.

How did CC(C)NC(=O)Nc1ccc2c(c1)C(=O)N([C@@H](C)CO)C[C@@H](C)[C@@H](CN(C)S(=O)(=O)c1ccc(F)cc1)OCCCC[C@@H](C)O2 do in these assays?
INS-1E GSIS act: -13.2; EWS-Fli block: -3.2; PAX8 inh HTS: 24.9; miR122 inh: 3.3[16.7 µM]; Env fusion inh: -18.8[16.7 µM]

Results for COc1ccc(/C=N/NC(=O)c2ccccc2Cl)cc1CSc1nc2ccccc2s1 ?
PAX8 inh HTS: 22.7; miR122 inh: 32.8; Env fusion inh: -33.6; Statin myotox sup: -26.1

Results for C[N+]1(C)CCC(=C2c3ccccc3CC(=O)c3sccc32)CC1 ?
PAX8 inh HTS: 4.8; miR122 inh: 24.3; Env fusion inh: 63.8*; Statin myotox sup: -8.3

What do the screens show for `O=S(=O)(N[C@H]1CC[C@@H](CCn2cc(C3(O)CCCC3)nn2)O[C@H]1CO)c1ccc(F)cc1`?
INS-1E GSIS act: -5.3; EWS-Fli block: 2.9; PAX8 inh HTS: 1.9; Env fusion inh: -12.8[16.7 µM]; Statin myotox sup: 1.1

Results for COC(=O)c1cc(NCc2c(F)cccc2Cl)ccc1N1CCOCC1 ?
INS-1E GSIS act: 1.6; miR122 inh: 4.8; Env fusion inh: 33.7; Statin myotox sup: 12.5

What do the screens show for `COc1ccc(C2CC(=O)C(C=NCCN3CCN(C(C)=O)CC3)=C(O)C2)cc1` (configuration not stated)?
miR122 inh: -1.3; Statin myotox sup: 19.5

Results for C[C@@H]1CN([C@H](C)CO)C(=O)c2cc(NC(=O)Nc3ccc(F)cc3)ccc2O[C@H]1CN(C)Cc1ccc(C(F)(F)F)cc1 ?
INS-1E GSIS act: -23.6; EWS-Fli block: 7.7; PAX8 inh HTS: 68.1*; miR122 inh: -3.6[16.7 µM]; Statin myotox sup: -22.7

Results for CC(C)c1ccc2c(c1)[C@H]1OCC[C@H]1[C@@H](c1cccs1)N2 ?
INS-1E GSIS act: -18.0; PAX8 inh HTS: -9.8; Env fusion inh: 58.8*

How did CC(=O)Nc1ccc(Sc2ccc([N+](=O)[O-])o2)cc1 do in these assays?
INS-1E GSIS act: -23.8; EWS-Fli block: 61.3*; PAX8 inh HTS: 114.3*; miR122 inh: -26.6; Env fusion inh: inactive; Statin myotox sup: -120.0

How did C[C@H](CO)N1C[C@H](C)[C@@H](CN(C)Cc2ccc(C(=O)O)cc2)OCCCC[C@H](C)Oc2ccc(NC(=O)Nc3ccccc3)cc2C1=O do in these assays?
INS-1E GSIS act: 4.5; EWS-Fli block: -9.0; PAX8 inh HTS: -41.6; miR122 inh: 9.5[16.7 µM]; Env fusion inh: 3.4[16.7 µM]; Statin myotox sup: 7.1

What do the screens show for `Cc1csc2ncnc(NNC(=O)c3ccc(Cl)cc3)c12`?
EWS-Fli block: -0.6; PAX8 inh HTS: 20.4; Env fusion inh: 65.7*

Results for O=C(NCC1CCCO1)/C(=C\c1cccc([N+](=O)[O-])c1)NC(=O)c1ccccc1 (configuration not stated) ?
INS-1E GSIS act: 22.9; EWS-Fli block: 3.9; PAX8 inh HTS: 4.9; Env fusion inh: 1.9

What do the screens show for `Cc1cccc(C)c1NC(=O)C(c1ccccc1)n1c(=O)c(-c2cc3ccccc3[nH]2)nc2ccccc21` (configuration not stated)?
INS-1E GSIS act: 21.7; EWS-Fli block: -2.8; PAX8 inh HTS: 4.6; Env fusion inh: -7.0

What do the screens show for `CCCCCCCSc1nnc(-c2ccccc2N)c(=O)[nH]1`?
INS-1E GSIS act: -26.6; EWS-Fli block: 55.9*; PAX8 inh HTS: 8.2; miR122 inh: 6.7; Env fusion inh: 13.7; Statin myotox sup: -8.0

Results for Cc1nn(-c2nc3ccccc3[nH]2)c(=O)c2ccccc12 ?
INS-1E GSIS act: 16.7; EWS-Fli block: 88.0*; PAX8 inh HTS: 105.3*; miR122 inh: 5.8; Env fusion inh: 71.5*; Statin myotox sup: -153.4

Results for C[C@@H]1CCCCO[C@@H](CN(C)S(=O)(=O)c2cccs2)[C@H](C)CN([C@H](C)CO)C(=O)c2cc(NC(=O)Nc3ccc(C(F)(F)F)cc3)ccc2O1 ?
INS-1E GSIS act: -4.0; EWS-Fli block: 7.1; PAX8 inh HTS: 79.8*; miR122 inh: -8.9[16.7 µM]; Env fusion inh: 11.5[16.7 µM]; Statin myotox sup: -51.0

How did CC(C)(C)OC(=O)N(CCc1ccccc1)Cc1cccc(OCc2cccc(NC(=O)c3ccccc3)c2)c1 do in these assays?
INS-1E GSIS act: 6.5; EWS-Fli block: -5.7; PAX8 inh HTS: 2.8; miR122 inh: -0.5; Env fusion inh: 66.1*; Statin myotox sup: -11.3

How did CCOC(=O)c1c(C)[nH]c(C(C)=NNC(=O)c2cccs2)c1C do in these assays?
INS-1E GSIS act: 53.8*; EWS-Fli block: -82.9; PAX8 inh HTS: -199.5; miR122 inh: -4.2; Statin myotox sup: 9.8

What do the screens show for `C[C@H]1CN([C@@H](C)CO)C(=O)c2ccccc2-c2ccccc2CO[C@H]1CN(C)S(=O)(=O)c1ccc(Cl)cc1`?
INS-1E GSIS act: 14.3; EWS-Fli block: 0.1; PAX8 inh HTS: 21.3; Env fusion inh: 55.4*[16.7 µM]

How did C[C@H]1CN([C@@H](C)CO)C(=O)c2cc(-c3cccnc3)cnc2O[C@@H]1CN(C)C(=O)Nc1ccc(C(F)(F)F)cc1 do in these assays?
INS-1E GSIS act: -2.2; EWS-Fli block: -2.1; miR122 inh: -1.8[16.7 µM]; Env fusion inh: -3.1[16.7 µM]; Statin myotox sup: -5.0

How did O=[N+]([O-])c1ccc(CS(=O)c2ccccc2)cc1 (configuration not stated) do in these assays?
EWS-Fli block: -10.7; PAX8 inh HTS: -1.4; Env fusion inh: 7.0

How did CC(C)c1cc(C(=O)OCC(=O)N2CCN(C(=O)c3ccco3)CC2)c(O)c(C(C)C)c1 do in these assays?
INS-1E GSIS act: -25.7; EWS-Fli block: 5.9; PAX8 inh HTS: 113.3*; miR122 inh: -1.7; Env fusion inh: 12.8; Statin myotox sup: 6.8

What do the screens show for `O=C(CSc1ccc(-c2ccco2)nn1)NC1CCCC1`?
INS-1E GSIS act: 40.1*; EWS-Fli block: -13.8; PAX8 inh HTS: 2.7; Env fusion inh: -7.8

What do the screens show for `O=C(C[C@@H]1CC[C@@H]2[C@H](COC[C@H](O)CN2CC2CCCC2)O1)NCc1ccc(Cl)cc1`?
INS-1E GSIS act: -37.0; EWS-Fli block: -2.7

What do the screens show for `COc1ccc(NS(=O)(=O)c2ccc(-c3cnc(C4CC4)o3)cc2)cc1OC`?
INS-1E GSIS act: -32.2; EWS-Fli block: inconclusive; PAX8 inh HTS: 56.9; miR122 inh: 87.1; Env fusion inh: -156.9; Statin myotox sup: -59.6

Results for CCOC(=O)c1sc(NC(C)=O)nc1-c1ccccc1 ?
INS-1E GSIS act: 43.1*; miR122 inh: -2.9; Statin myotox sup: 7.7

What do the screens show for `CCN(CC)S(=O)(=O)c1cc(NS(=O)(=O)c2cc(Cl)ccc2Cl)ccc1C`?
INS-1E GSIS act: -33.5; EWS-Fli block: -5.0; PAX8 inh HTS: 29.6; miR122 inh: 391.9*

What do the screens show for `N#Cc1ccc(Oc2ccc(/C=N/O)cn2)cc1`?
INS-1E GSIS act: -27.9; miR122 inh: -7.6; Statin myotox sup: 121.9*

What do the screens show for `COc1cc(/C=C/c2cccc[n+]2C)ccc1OCC(=O)Nc1ccccc1C`?
INS-1E GSIS act: 5.1; EWS-Fli block: 1.0; PAX8 inh HTS: 6.4; Env fusion inh: 12.1; Statin myotox sup: 12.9

What do the screens show for `O=C(Nc1ccccc1)N1C[C@@H]2[C@H](c3ccccc31)[C@H](CO)N2Cc1cocn1`?
INS-1E GSIS act: -5.7; EWS-Fli block: -21.7; PAX8 inh HTS: -52.3; miR122 inh: -36.5[16.7 µM]; Statin myotox sup: 35.6

How did Cc1ccc2c(CSc3nnc4ccccn34)cc(=O)oc2c1C do in these assays?
INS-1E GSIS act: 15.8; EWS-Fli block: -37.4; PAX8 inh HTS: 65.9*; miR122 inh: 1.8; Statin myotox sup: -1.6

What do the screens show for `COCC#Cc1ccc2c(c1)O[C@H](CN(C)C)[C@@H](C)CN([C@H](C)CO)S2(=O)=O`?
INS-1E GSIS act: 9.2; EWS-Fli block: 2.5; PAX8 inh HTS: 5.9; miR122 inh: -3.6[16.7 µM]; Env fusion inh: 10.4[16.7 µM]; Statin myotox sup: 7.0
